# Data as given in the OligoGym collection.
# Target: OXSR1
# Test: pooled miR-30 sensor sort-seq; sequence = guide strand
# Conditions: shRNA
# Further: reference of the scale not given here.
row,Sequence,sensor-assay potency score (higher = more potent)
1,TATCTGAGCCTTCGACACCAGA,-1.2
2,TAATCTTAGTACTAGACTGATT,-1.17
3,TATTGATTCTTTCACTCGGGGA,-0.811
4,TTGAAGAAATTCTTTATTCTTT,-0.617
5,TTCATCATCACTCCACTCCCAG,-0.375
6,TTTCTTTATCTTGAACACCAGT,-0.815
7,TTGTCTGTAAAAACAATCCAAA,-1.04
8,TTTGATTGCCACTTTCTCCTTT,0.477
9,TTTACTAACGGAACTCTGGGGA,0.644
10,TTTCTTGTGAACCTGATCCTGA,0.134
11,TCTTGGTTTCTTGTGAACCTGA,-0.403
12,TTAATCTTAGTACTAGACTGAT,-0.309

# Target: P2RX3
# Test: as above
# Conditions: shRNA
row,Sequence,sensor-assay potency score (higher = more potent)
1,TTGTCCAAGTCGCACACCCAGC,-1.44
2,TTCCACTGTGTCCACCTCCGTG,-1.06
3,TTGAACTTGCCAGCATTCCCGT,-1.02
4,TCAGTAACAATCATCTTGGTGA,0.681
5,TTCACCTTGGTTACCACCGAGG,-0.997
6,TTGATGATCCCGATGGTCCAGC,-0.677
